VDR inh: vitamin D3 receptor (human) inhibition; hit rate 0.93% among 400,000; Potency, µM, usual class: inhibitors; VDR-SRC2-3 peptide fluorescence polarization, 2 h; P11473
Target sequence (P11473 whole entry, looked up): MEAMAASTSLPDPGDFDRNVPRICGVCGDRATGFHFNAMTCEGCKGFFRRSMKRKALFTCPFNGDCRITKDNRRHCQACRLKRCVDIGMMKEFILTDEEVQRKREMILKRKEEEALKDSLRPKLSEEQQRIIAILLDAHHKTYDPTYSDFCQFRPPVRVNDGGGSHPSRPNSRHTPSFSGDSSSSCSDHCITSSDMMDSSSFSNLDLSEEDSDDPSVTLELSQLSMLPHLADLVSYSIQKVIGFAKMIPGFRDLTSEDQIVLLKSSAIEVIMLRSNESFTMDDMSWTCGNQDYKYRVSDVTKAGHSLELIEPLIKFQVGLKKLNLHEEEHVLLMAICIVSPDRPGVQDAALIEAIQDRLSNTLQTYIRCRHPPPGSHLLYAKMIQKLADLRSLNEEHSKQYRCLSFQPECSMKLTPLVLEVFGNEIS
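Signal is fluorescence polarization, reporting how far test compounds block the interaction of VDR with the SRC2-3 coregulator peptide after a 2 h room-temperature incubation.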
GLS inhibitor: inhibitors of human glutaminase (GLS). GLS enzymatic activity, qHTS titration. Potency, µM (doses to about 45.5 µM), usual class: inhibitors. hit rate 0.21% among 410,000
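Human kidney-isoform GLS in 45 mM KH2PO4 pH 8.2, 0.02% Tween-20, with compound, started with 1mM L-Glutamine (added stock). Glutamate oxidase/HRP/Amplex red coupled fluorescence read at start and after 30 min at RT.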
KAT2A inh: GCN5L2 (KAT2A) acetyltransferase inhibition | GCN5L2 HAT assay, ThioGlo1 CoA-SH fluorescence | AID 504327 | Potency, µM (titrated, usually from 58.9 µM), hits mostly inhibitors | hit rate 0.21% among 390,000
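qHTS, 1536-well. 20nM enzyme, pH 7.5 HEPES/EDTA/Tween-20 buffer; 15 min compound preinc., RT. Start: 75uM H3(1-25), 70uM AcCoA, 50uM ThioGlo1. Read Ex340/Em540 at t=0 (autofluorescence flag) and t=20 min.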
PKM2 act: PKM2 (human) enzyme activation. P14618. purified PKM2, Kinase-Glo ATP luminescence, activation; response scale: 0% is enzyme alone, no compound. Potency, µM (highest dose often 57.5 µM), actives largely listed as activators. hit rate 0.34% among 260,000. AID 1631; note: nearly all actives have a fitted effect of over 55% in size
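ATP formation by purified human PK-M2, quantified via coupled luciferase luminescence after 1 h at room temperature with 0.1 mM ADP and 0.5 mM PEP final.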
PLK1 PBD inh: inhibitors of human PLK1 polo-box domain binding; Plk1 PBD binding of FITC phosphopeptide, fluorescence polarization; P53350; AID 720504; hit rate 2.8% among 360,000; Potency, µM, usual class: inhibitors; note: series mostly up to about 57 µM; nearly all actives have a fitted effect of over 65% in size
Mito fusion yeast: mitochondrial division inhibition or fusion activation | S. cerevisiae fusion-defective mutant growth rescue, CellTiterGlo 48 h | Potency, µM (top dose mostly 46.1 µM), usual class: activators | hit rate 0.23% among 320,000; note: nearly all actives have a fitted effect of over 45% in size
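Read-out: ATP-based luminescence (CellTiterGlo, 10 min ambient) reporting growth of fusion-defective ts yeast after 48 hours at 37C on glycerol/ethanol YPEG medium in the presence of compound.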
Hits are given with their value; – = inactive; ? = inconclusive; · = no result shown; ! = a repeat was not active; [ ] = another dose, or the depositor's remark. An excerpt weighted towards active compounds, which were near 3.4% of everything screened. Calls come from the whole dose curve; as a rule, active = well fitted curve in the direction sought with a large enough effect; inconclusive = small, poorly fitted or top-dose-only effect, or another doubt; inactive = no such curve, though single readings can be large; an effect the other way counts as inactive or inconclusive.

SMILES	VDR inh	GLS inhibitor	KAT2A inh	PKM2 act	PLK1 PBD inh	Mito fusion yeast
CNC(=S)N(C)CCc1cc2c(c(OC)c1C=C1C(=O)NC(=O)NC1=O)OCO2	–	–	–	–	?	–
O=C(O)c1cn(Cc2ccccc2)nc1-c1ccccc1	–	–	–	–	–	–
NC(=O)C(c1ccccc1)(c1ccccc1)[C@@H]1CCN(CCc2ccc3c(c2)CCO3)C1	–	–	–	·	·	·
CC(Oc1ccc(Cl)cc1Cl)C(=O)Nc1ccc(S(=O)(=O)Nc2cnc3ccccc3n2)cc1 (centres undefined)	–	–	–	–	13µM	–
CCOC(=O)[C@]12Cc3cc(C)ccc3[C@H]1N(Cc1ccccc1)C(=O)c1cc(OC)ccc12	·	–	·	·	?	·
CCOC(=O)c1ccc(-n2c(N)c(C(=O)NCC3CCCO3)sc2=S)cc1 (centres undefined)	?	–	–	–	12µM	–
CC1(C)OC(c2ccccc2)=C/C(=C/C=C2C(=O)NC(=O)NC2=O)O1	–	–	–	–	–	–
C=CCN1C(=O)NC(=O)/C(=C/c2c(CCN(C)C(=O)c3ccccc3)cc3c(c2OC)OCO3)C1=O	–	–	–	–	24µM	–
CCOP(=O)(OCC)C(NC(=O)c1cccc(C)c1)C(Cl)(Cl)Cl (centres undefined)	?	–	–	–	–	–
CCOP(=O)(OCC)c1cccc(P(=O)(c2ccccc2)c2ccccc2)c1O	–	–	–	·	–	–
CCOC(=O)[C@]12Cc3ccc(C)cc3[C@H]1N(C1CCCCC1)C(=O)c1cc(OC)ccc12	·	–	·	·	4.2µM	·
O=C(O)Cn1cc(C=C2C(=O)NC(=O)NC2=O)c2ccccc21	–	–	–	·	?	–
Cc1cccc(N2C(=O)NC(=O)/C(=C\c3cccn3-c3ccc(Cl)cc3)C2=O)c1	–	–	–	–	0.53µM	–
COc1ccc2c(c[n+](C)c3c4cc5c(cc4ccc23)OCO5)c1OC	28µM	·	?	·	·	5.8µM
CCCCn1c(O)c(C(CC)=NCc2ccc3c(c2)OCO3)c(=O)[nH]c1=O	–	–	–	–	–	–
CN1CCN(c2ccc(Cl)cc2N)CC1	–	–	–	–	–	–
CN(C)S(=O)(=O)c1cc(NC(=O)COC(=O)Cc2ccccc2)ccc1Cl	?	–	–	–	30µM	–
C=CCO[C@@H](Cn1ccnc1)c1ccc(Cl)cc1Cl	–	·	–	·	·	·
Cc1cc(/C=C2/C(=O)NC(=O)N(c3ccccc3)C2=O)c(C)n1-c1ccc(F)cc1	–	–	·	·	?	·
CCOC(=O)C1(CCc2ccccc2)CCN(Cc2csc(C(C)=O)c2)CC1	–	–	–	–	–	–
CCOC(=O)[C@]12Cc3ccc(C)cc3[C@H]1N(C1CCCCC1)C(=O)c1ccccc12	·	–	·	·	3µM	·
CC1(C)C(=O)C=C[C@@]2(C)C1=C(O)C(=O)[C@@]1(C)C2CC[C@@]2(C)C(c3ccoc3)C[C@H]3O[C@@]321 (some centres undefined)	7.9µM	·	–	·	·	·
CCn1cc(C(=O)O)c(=O)c2ccc(C)nc21	–	–	–	·	–	5.8µM!
Cc1ccc(-n2c(C)cc(/C=C3/C(=O)NC(=O)N(C)C3=O)c2C)cc1	–	–	–	–	–	–
CN1C(=O)C(=Cc2ccc(OCCN(C)c3ccccn3)cc2)C(=O)N(C)C1=O	–	–	–	?	?	–
SMILES	VDR inh	GLS inhibitor	KAT2A inh	PKM2 act	PLK1 PBD inh	Mito fusion yeast
CCOC(=O)[C@]12Cc3cc(Cl)ccc3[C@H]1N(C1CCCCC1)C(=O)c1cc(OC)ccc12	·	–	·	·	2.1µM	·
Cc1c(C=C2C(=O)N(C)C(=S)N(C)C2=O)c2ccccc2n1CC(=O)NCC1CCCO1 (centres undefined)	?	–	–	·	2.7µM	–
CCCCOP(=O)(OCCCC)C(Nc1ccccc1)c1ccc2c(c1)OCO2 (centres undefined)	–	–	–	–	–	?
Cc1ccc(OCCOc2cccc(C=C3C(=O)NC(=O)NC3=O)c2)c(C)c1	?	–	?	–[11.5 µM]	5.3µM	–
CCCCN1C(=O)/C(=C/c2ccc(N3CCCCCC3)cc2)C(=O)NC1=S	·	·	–	–	·	–
Cc1cc(N2CCNCC2)nc2ccccc12	–	–	–	–	27µM	–
CCCN(CCC)C(=O)Cc1c(-c2ccc(Cl)cc2)nc2ccc(Cl)cn12	·	–	·	·	·	·
CC(=O)C1CCC2C3CCC4=CC(=O)CC[C@@]4(C)C3CC[C@]12C (some centres undefined)	45µM	·	–	·	·	·
CN(C)c1ccc(C(=O)c2ccc(N(C)C)cc2)cc1	–	–	–	–	–	–
CCOC(=O)[C@]12Cc3cc(C)ccc3[C@H]1N(C1CCCCC1)C(=O)c1ccccc12	·	–	·	·	2.7µM	·
O=C1NC(=O)C(Sc2ccccc2[N+](=O)[O-])C(=O)N1	40µM	–	–	–	3µM	–
Cc1ncc2n1-c1ccc(Cl)cc1C(c1ccccc1F)=NC2O (centres undefined)	–	·	–	·	·	·
CCOc1cc(C=C2C(=O)NC(=O)NC2=O)ccc1OCC(=O)N1CCOCC1	?	–	–	–	?	–
CSc1ncc(/C=C2/C(=O)NC(=O)N(C3CCCCC3)C2=O)cn1	20µM	?	–	–	11µM	–
Cc1cc(/C=C2\C(=O)NC(=O)N(c3ccc(Cl)cc3)C2=O)c(C)n1-c1sc2c(c1C#N)CCCC2	?	–	–	–	1.2µM	–
O=C1NC(=O)N(c2ccc3c(c2)OCO3)C(=O)/C1=C/c1ccc(N2CCCC2)o1	–	–	–	–	–	–
CCOC(=O)[C@]12Cc3c(cc(OC)c(OC)c3OC)[C@H]1N(C1CCCCC1)C(=O)c1ccccc12	·	–	·	·	9.5µM	·
CN1C(=O)N(C)C(=O)C2(Cc3c(ccc4ccccc34)N(C)C2)C1=O	–	–	–	–	8.4µM	–
COC1(C)CC(c2ccccc2)c2c(c3ccccc3oc2=O)O1 (centres undefined)	–	·	–	·	·	·
CN(C)c1ccc(C=C2C(=O)NC(=S)NC2=O)cc1	?	–	·	·	2.7µM	·
O=C1NC(=S)N(c2ccc(F)cc2)C(=O)/C1=C\c1ccoc1	?	–	?	–	2.7µM	–
COc1ccc(OC)c(CC(C)N)c1 (centres undefined)	·	–	·	·	·	·
Cc1cccc(C(=O)NC(Oc2ccccc2)C(Cl)(Cl)Cl)c1 (centres undefined)	?	–	–	–	15µM	–

Assay outcomes from PubChem BioAssay.
